From PubChem BioAssay
Not all results are given here.
aSyn UTR act: Activators working through SNCA 5'UTR binding (MLPCN); hit rate 7.1% among 300,000; activity score, % (tested at 7.5 µM), hits read low; AID 1814; alpha-synuclein 5'UTR reporter, activators screen; in the data active = activity score below about -60%
Active calls of the source: *.

SMILES	aSyn UTR act
c1ccc(-c2ccc(-c3nc(-c4ccccn4)no3)cc2)cc1	147.2
Cc1ccc(Nc2nc(Cl)nc(NC(C)(C)C)n2)cc1	-153.8*
O=c1c(-c2ccc3c(c2)OCCO3)coc2cc(OC3OC(CO)C(O)C(O)C3O)ccc12 (configuration not stated)	-86.3*
N#C/C(=C(/O)c1cccc(F)c1)c1nc2ccccc2s1	-148.5*
Cc1cc(NC(=O)c2ccc(NC(=O)C(C)C)cc2)no1	-61.6*
O=C(NC(=S)Nc1ccc(CN2CCCCC2)cc1)c1cccc(OCc2ccccc2)c1	-64.6*
Cc1ccc(NC(=O)n2ncc3c(C)cccc32)cc1F	-70.9*
O=C(NCc1cccnc1)/C(=C\c1ccc(-c2ccc(Cl)c(Cl)c2)o1)S(=O)(=O)c1ccccc1	-331.6*
COc1ccc(-c2cc3ccccc3oc2=O)cc1	-71.1*
CC(=O)Oc1ccc(C(=O)Cc2ccc3ccccc3n2)c(O)c1C	-143.3*
CCCC(=O)Nc1ccc(C(=O)N/N=C/c2ccc([N+](=O)[O-])o2)cc1	111.1
COc1cc(NC(=O)c2ccccc2)cc(OC)c1	-130.8*
O=C(/C=C/Nc1ccc(F)cc1)c1ccc(Br)cc1	-180.7*
O=C(/C=C/c1ccc(F)cc1)Nc1nc2ccccc2[nH]1	-129.3*
Cc1ccc(O)c(NC(=O)c2noc3c2CCc2ccccc2-3)c1	-122.1*
COc1cc(C)ccc1OCCCOc1ccccc1Cl	-207.3*
Cc1cc(C(=O)CSc2nnnn2C)c(C)n1-c1cccc(F)c1	-131.5*
Cc1sc(NC(=O)COc2ccccc2)c(C#N)c1C	-91.3*
CCCCCCCn1c(NC(=O)CC)nc2ccccc21	68.1
COc1ccc(-c2nnc(NC(=O)c3ccc(S(=O)(=O)N4CCc5ccccc5C4)cc3)o2)cc1	73.2
Cc1nc2nc(-c3ccccc3)nn2c(C)c1C	-104.8*
O=c1c2ccccc2nnn1CSc1nnc2ccccn12	-92.9*
COc1ccc(-c2nnc(SCc3ccccc3F)o2)cc1	-162.6*
CC(=O)Nc1cccc(-c2cc(C)c3cc4c(cc3n2)OCO4)c1	-89.1*
O=C(COC(=O)C1COc2ccccc2O1)NC(=O)NC1CCCC1 (configuration not stated)	-72.5*
SMILES	aSyn UTR act
COc1ccc2sc3ccccc3c(=O)c2c1	-169.7*
CC1=NN(c2nc(-c3ccc(C)cc3)cs2)C(=O)C1N=Nc1ccc(C(N)=O)cc1 (configuration not stated)	86.5
O=C1C(=C2SCCCS2)CC/C1=C\c1ccc(F)cc1	119.4
O=C(/C=C/c1cccs1)N1CCCCC1	-91.8*
Cc1ccc(S(=O)(=O)/N=C(/NNC(=O)c2cccc(Cl)c2)c2ccccc2)cc1	-101.1*
COc1ccc(/C=N/Nc2nc(C(=O)O)cs2)cc1	-78.4*
Cc1ccc(NC(=O)C(=S)NCc2ccco2)cc1	-134.7*
N#Cc1nc(-c2ccc(Cl)cc2)oc1NCCc1ccccn1	-155.5*
Oc1ccc(Br)cc1C1Nc2ccccc2S1 (configuration not stated)	-84.1*
Cc1sc(NC(=O)C2=COCCO2)c(C(N)=O)c1C	-62.4*
Cc1c(Cl)ccc2sc(NC(=O)C3CC3)nc12	-84.7*
Clc1ccc(OCc2cn3cccnc3n2)c2ncccc12	-64.2*
Cc1ccc(OCC(=O)c2cc(C)n(C3CC3)c2C)c([N+](=O)[O-])n1	-94.0*
Cc1cccc(CSc2cccc3cccnc23)c1	-102.6*
O=C(Nc1ccc2oc(-c3ccccc3)nc2c1)c1ccco1	-156.0*
Cc1cc(C(=O)Nc2ccc3[nH]ccc3c2)no1	-152.3*
NS(=O)(=O)c1cc(C(=O)Nc2ccc3c(c2)CCC3)ccc1Cl	-153.3*
O=C(N/N=C/c1nn(-c2ccccc2)cc1-c1ccc(Cl)cc1)c1ccncc1	-63.7*
COC(=O)Cc1ccc2sc(-c3ccccc3)nc2c1	-207.6*
CSc1ccccc1OCc1cc(C(=O)NCc2cccc(C)n2)no1	-112.1*
CS(=O)(=O)N1CCN(c2ccc(NC(=O)c3ccc(Br)o3)cc2)CC1	-123.4*
COc1cccc(Cn2c(=O)oc3ccccc32)c1	-76.6*
Cc1ccc(-c2onc3ccc(C(=O)O)cc23)cc1	-199.9*
C#CCn1cnc2c(cnn2-c2ccc(C)c(C)c2)c1=O	-107.5*
COc1ccc(NC(=O)n2ncc3cc(Cl)ccc32)cc1OC	-142.5*
Oc1ccc(Cl)cc1N=Nc1ccccc1	-70.0*
Cc1cc(C(=O)COC(=O)c2ccc[nH]c2=O)c(C)n1C	-67.9*
O=C(O)c1ccc(N=NNc2cccc([N+](=O)[O-])c2)cc1	-106.6*
Cc1cccnc1Nc1nc(-c2ccccc2)cs1	-128.3*
